{"source": "PubChem BioAssay AID651915", "about": "(Vanderbilt Specialized Chemistry Center, 2012)", "target": "Histone deacetylase 5 (Homo sapiens) (UniProt Q9UQL6)", "sequence (Q9UQL6 whole entry, looked up)": "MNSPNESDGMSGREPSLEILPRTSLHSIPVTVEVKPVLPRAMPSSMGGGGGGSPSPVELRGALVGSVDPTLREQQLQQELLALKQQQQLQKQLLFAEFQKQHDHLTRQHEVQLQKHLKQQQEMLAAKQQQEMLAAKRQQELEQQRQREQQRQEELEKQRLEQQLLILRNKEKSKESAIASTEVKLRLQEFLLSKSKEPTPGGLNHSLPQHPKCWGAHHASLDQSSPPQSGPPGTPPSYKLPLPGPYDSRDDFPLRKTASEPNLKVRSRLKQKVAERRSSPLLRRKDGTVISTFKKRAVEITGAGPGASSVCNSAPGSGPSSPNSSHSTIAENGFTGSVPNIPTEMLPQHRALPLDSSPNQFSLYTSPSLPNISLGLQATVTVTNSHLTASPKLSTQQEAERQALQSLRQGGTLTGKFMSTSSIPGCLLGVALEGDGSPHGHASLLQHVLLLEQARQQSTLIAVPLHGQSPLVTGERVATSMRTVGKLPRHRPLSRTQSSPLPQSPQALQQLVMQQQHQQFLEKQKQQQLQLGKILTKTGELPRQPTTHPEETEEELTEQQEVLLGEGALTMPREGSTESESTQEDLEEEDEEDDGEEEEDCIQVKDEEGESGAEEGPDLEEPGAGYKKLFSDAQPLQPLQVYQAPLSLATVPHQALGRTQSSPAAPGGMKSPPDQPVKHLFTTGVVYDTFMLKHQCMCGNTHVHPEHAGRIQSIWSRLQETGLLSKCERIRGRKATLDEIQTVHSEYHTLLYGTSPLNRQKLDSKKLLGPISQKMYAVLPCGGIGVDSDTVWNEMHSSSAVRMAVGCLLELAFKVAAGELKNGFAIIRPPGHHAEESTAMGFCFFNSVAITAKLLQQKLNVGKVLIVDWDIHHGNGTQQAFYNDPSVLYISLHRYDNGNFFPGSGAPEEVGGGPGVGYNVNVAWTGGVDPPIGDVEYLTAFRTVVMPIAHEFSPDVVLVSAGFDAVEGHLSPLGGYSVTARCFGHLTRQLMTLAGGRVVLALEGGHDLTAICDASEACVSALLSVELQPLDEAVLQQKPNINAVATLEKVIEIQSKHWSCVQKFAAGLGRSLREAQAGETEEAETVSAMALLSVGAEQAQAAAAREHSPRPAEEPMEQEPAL", "assay": "inhibitors of recombinant human HDAC5 – biochemical, selectivity assay for E-cadherin restoration project, profiling panel (AID 651915)", "note": "The source made the active and inactive calls. How the calls were made is not given here."}
{"compound": "O=C(NCCCNC(=O)c1ccc[nH]c1=O)c1cc(-c2ccccc2)on1", "values": [{"measurement": "outcome", "value": "inactive"}]}
